Several values for one entry are separate records, joined by “and”; a condition that tells them apart may be missing. Equal entries are not always repeated. The panel holds about 79,000 compounds, 15% with a hit somewhere; the sample as a whole holds those more often. Activity calls are given as the source filed them. No stated cut-off is given here; in the data, active means growth inhibition above about 70%; inactive means the rest.
Columns and labels:
[1] = NCI Yeast Anticancer Drug Screen. Data for the mec2-1 strain (AID 157); settings: S. cerevisiae mec2-1 strain, stronger effect = higher value
How it was run: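 Vehicle-treated cultures served as reference for growth inhibition of compound-exposed mec2-1 yeast.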

[2] = NCI Yeast Anticancer Drug Screen. Data for the sgs1 mgt1 strain (AID 161);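 further: 0% = growth of cultures given vehicle only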; settings: S. cerevisiae sgs1 mgt1 strain, stronger effect = higher value
How it was run: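 Read-out: growth inhibition vs vehicle controls. Cells: mutant yeast strain deficient in DNA damage repair.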

[3] = NCI Yeast Anticancer Drug Screen. Data for the cln2 rad14 strain (AID 165);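 further: 0% = growth equal to vehicle treated cultures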; settings: S. cerevisiae cln2 rad14 strain, stronger effect = higher value
How it was run: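 Each compound was tested on cln2 rad14 yeast. Inhibition of growth was calculated against vehicle-exposed controls.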

[4] = NCI Yeast Anticancer Drug Screen. Data for the bub3 strain (AID 167); settings: S. cerevisiae bub3 mutant strain, stronger effect = higher value
How it was run: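 Screening used yeast with an engineered genetic alteration affecting cell cycle control. Compound-exposed cultures were compared with vehicle cultures, and reduced growth was taken as inhibition.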

[5] = NCI Yeast Anticancer Drug Screen. Data for the mlh1 rad18 strain (AID 175); settings: S. cerevisiae mlh1 rad18 strain growth inhibition, stronger effect = higher value
How it was run: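 Vehicle-treated cultures served as the reference for growth inhibition in a yeast strain carrying DNA damage repair alterations exposed to each compound.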

[6] = NCI Yeast Anticancer Drug Screen. Data for the rad50 strain (AID 155);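 further: 0% = growth of vehicle-only cultures of the same strain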; settings: S. cerevisiae rad50 strain growth inhibition, stronger effect = higher value
How it was run: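 Relative growth inhibition (compound vs vehicle) was measured in yeast with a defined repair-gene alteration.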

[7] = at 5.0 µM (retest, dose inferred, filed as 0.5)
[8] = at 50.0 µM (retest, dose inferred, filed as 5.0)

Measured: growth inhibition

CC(=O)C(=C(I)I)c1ccccc1
inactive: [1]; [7] -21% | [1]; at 50.0 µM 55% | [2]; [7] -27% | [3]; [7] 8% | [3]; [8] 34% | [3]; at 50.0 µM 30.8% | [4]; [7] -34% | [4]; at 50.0 µM 33.4% | [5]; [7] -28% | [5]; at 50.0 µM 24.2%
active: [1]; [8] 89% | [2]; [8] 93% | [2]; at 50.0 µM 73.7% | [4]; [8] 83% | [5]; [8] 80%

CCOc1nc(N)nc(C)c1N=Nc1ccc(Cl)cc1Cl
inactive: [6]; [7] 10% | [1]; [7] 0% | [1]; [8] 50% | [1]; at 50.0 µM 16.9% | [3]; [7] 15% | [3]; at 50.0 µM 36.4% | [4]; [7] 5% | [5]; [7] 14% | [5]; at 50.0 µM 45%
active: [6]; [8] 92% | [6]; at 50.0 µM 72.8% | [3]; [8] 77% | [4]; [8] 94% | [4]; at 50.0 µM 73.8% | [5]; [8] 97%

COC1OC2COC(c3ccccc3)OC2C(O)C1O (centres undefined)
inactive: [6]; at 50.0 µM -23.9% and 17.1% and 20.4% | [1]; at 50.0 µM -11.6% and -15.6% and -3.65% | [2]; at 50.0 µM -3.35% and 7.95% and 0.55% | [3]; at 50.0 µM -29.2% and -46% and -45.3% | [4]; at 50.0 µM -9.35% and -19.9% and -17.4% | [5]; at 50.0 µM -3.15% and -3.95% and 9.8%

O=[N+]([O-])c1ccc(NC(=S)N/N=C(\c2ccccc2)c2ccccn2)cc1
inactive: [6]; [7] 8% | [6]; at 50.0 µM 63.1% | [2]; [7] -19% | [3]; [7] 19% | [4]; [7] -5% | [5]; [7] 11%
active: [6]; [8] 73% | [2]; [8] 87% | [2]; at 50.0 µM 79.5% | [3]; [8] 75% | [3]; at 50.0 µM 72.1% | [4]; [8] 82% | [4]; at 50.0 µM 80.8% | [5]; [8] 89% | [5]; at 50.0 µM 79.8%

CC(NNC(=S)N1CCCCCC1)c1cc2ccccc2cn1 (centres undefined)
active: [6]; [8] 95% | [6]; at 50.0 µM 86.2% | [2]; [7] 93% | [2]; [8] 96% | [2]; at 50.0 µM 86.6% | [3]; [7] 90% | [3]; [8] 91% | [4]; [7] 87% | [4]; [8] 96% | [4]; at 50.0 µM 83.5% | [5]; [8] 95% | [5]; at 50.0 µM 90.5%
inactive: [6]; [7] 52% | [3]; at 50.0 µM 68.5% | [5]; [7] 47%

CC(=O)OC1COC(SC(=N)N)C(OC(C)=O)C1OC(C)=O (centres undefined)
inactive: [6]; at 50.0 µM 41.4% and 24.4% and 20% | [1]; at 50.0 µM 15.8% and 17.9% and -1.25% | [2]; at 50.0 µM 27.9% and 22.1% and 24.4% | [3]; at 50.0 µM 19.6% and -30.5% and -41.8% | [4]; at 50.0 µM 1.65% and 6.55% and -1.75% | [5]; at 50.0 µM 22.6% and 29.1% and 4.55%

Nc1ccc(S(=O)(=O)O)c2ccccc12
inactive: [6]; at 50.0 µM -17.7% and -12.8% and 15.7% | [1]; at 50.0 µM -18.1% and 3.25% and 3.85% | [2]; at 50.0 µM -10.4% and -28.8% and 7.35% | [3]; at 50.0 µM 6.25% and -52.1% and -17.6% | [4]; at 50.0 µM -1.95% and -17.8% and 7.6% | [5]; at 50.0 µM -12.8% and -40% and 8.1%

OC(c1ccccc1)C(O)c1ccccc1 (centres undefined)
inactive: [6]; at 50.0 µM 5.85% and 22.8% and 24.1% | [1]; at 50.0 µM -4.45% and -6.3% and 14.8% | [2]; at 50.0 µM 4.4% and 1.85% and 11.1% | [3]; at 50.0 µM -9.15% and -19.2% and 9.15% | [4]; at 50.0 µM 9.4% and 11.6% and 15.7% | [5]; at 50.0 µM 20.1% and 11.9% and 2.4%

CCCCN(CCCC)CC(O)c1cccc2c(Cl)cccc12 (centres undefined)
active: [6]; at 50.0 µM 86.5% | [2]; [8] 93% | [2]; at 50.0 µM 88.5% | [3]; at 50.0 µM 89.7% | [4]; [8] 82% | [4]; at 50.0 µM 94.8% | [5]; [8] 88% | [5]; at 50.0 µM 70.5%
inactive: [6]; [7] 15% | [6]; [8] 54% | [2]; [7] 13% | [3]; [7] 8% | [3]; [8] 57% | [4]; [7] 13% | [5]; [7] 24%

c1ccc(CN2CCC3(CC2)SSC2(CCN(Cc4ccccc4)CC2)SS3)cc1
inactive: [6]; [7] 0% | [6]; [8] 34% | [1]; [7] 14% | [1]; [8] -3% | [1]; at 50.0 µM 24.4% | [3]; [7] 31% | [3]; [8] 21% | [3]; at 50.0 µM 29.8% | [4]; [7] 16% | [4]; [8] 18% | [4]; at 50.0 µM 42.2% | [5]; [7] 7% | [5]; [8] 19% | [5]; at 50.0 µM 45.9%
active: [6]; at 50.0 µM 73.1%

Cc1cc(-c2ccccc2)c(C)c(-c2ccccc2)c1-c1ccccc1
inactive: [1]; [7] 0% | [1]; [8] -1% | [1]; at 50.0 µM 37.9% | [2]; [7] 3% | [2]; [8] 7% | [2]; at 50.0 µM 40% | [3]; [7] -5% | [3]; [8] 64% | [4]; [7] -13% | [4]; [8] 13% | [4]; at 50.0 µM 57.4% | [5]; [7] 1% | [5]; [8] 16% | [5]; at 50.0 µM 60.8%
active: [3]; at 50.0 µM 80.7%

O=C(Cc1nc2ccccc2s1)C(=O)Nc1ccc(Cl)cc1
active: [3]; at 50.0 µM 75%
inactive: [6]; [7] 2% | [6]; [8] 4% | [6]; at 50.0 µM 8% | [2]; [7] 4% | [2]; [8] 0% | [2]; at 50.0 µM 17.5% | [3]; [7] 2% | [3]; [8] 2% | [4]; [7] 5% | [4]; [8] -2% | [4]; at 50.0 µM 63.5% | [5]; [7] 1% | [5]; [8] 7% | [5]; at 50.0 µM 3.3%

COc1ccc(/C=N/n2c(C)nc3c(sc(=S)n3-c3ccccc3)c2=O)cc1
inactive: [1]; [7] -3% | [1]; [8] -6% | [1]; at 50.0 µM 46.8% | [2]; [7] 3% | [2]; [8] 23% | [2]; at 50.0 µM 11.4% | [3]; [7] -15% | [3]; [8] 4% | [3]; at 50.0 µM 8.15% | [4]; [7] 12% | [4]; [8] 29% | [4]; at 50.0 µM 47.4% | [5]; [7] 22% | [5]; [8] -12% | [5]; at 50.0 µM 10.8%

COc1cc2c(cc1OC)C(=O)C(C)(c1ccccc1)NC2 (centres undefined)
active: [6]; at 50.0 µM 91.9% | [2]; at 50.0 µM 92.4% | [3]; at 50.0 µM 99.5% | [4]; at 50.0 µM 97.3% | [5]; at 50.0 µM 97.8%
inactive: [6]; [7] 20% | [6]; [8] 2% | [2]; [7] 3% | [2]; [8] -1% | [3]; [7] 10% | [3]; [8] 56% | [4]; [7] 2% | [4]; [8] 31% | [5]; [7] 4% | [5]; [8] -3%
